Reference: PubChem BioAssay (NCI)
About 83,000 compounds went through this panel and 20% of them were active in at least one assay; those are over-represented in the sample as a whole.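 Cell lines were cultured in 96-well plates, exposed to a single compound concentration, and assessed for percent growth 48 hours later.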 Active and inactive are the calls of the source. How the source made its calls: active means growth percent below 10; inactive means the rest.

The compounds below were run on NCI-H322M lung (assay: NCI-60 one-dose screen, 48 h (100 = growth as untreated, 0 = no growth, -100 = all killed)). Conditions: 10 µM unless noted.

Compound | growth
CCN1CCN(C(=S)SCC(=O)Nc2nc3ccc(OC)cc3s2)CC1 | 92.3% (inactive)
COc1ccc(-c2nc3sc(C)nn3c2-c2nc3cc(C)c(C)cc3[nH]2)cc1 | 99.4% (inactive)
CCCCC1COc2cccc3c(SCC(=O)N(C)c4cccc5ccccc45)cc[n+]1c23 (stereo not drawn) | 110% (inactive)
O=C1NC(=O)C(CSc2ccccc2)(c2ccccc2)N1 (stereo not drawn) | 86.5% (inactive)
O=C1c2ccccc2-c2nnc(-c3ccc(Br)cc3)cc21 | 86.8% (inactive)
O=c1c2cc(F)ccc2oc2c(NCCNCCO)nc3ccccc3c12 | 36.1% (inactive)
CCCCCn1c(=N)n(CC(O)COc2cccc(C)c2)c2ccccc21 (stereo not drawn) | 14% (inactive)
Cc1ccccc1-n1nnc(C(=O)Nc2ccc(-c3ccccc3)cn2)c1C | 81.3% [50 µM] (inactive)
O=C(N/N=C/c1ccc(OC(F)F)c(OC2CCCC2)c1)c1cnn2c1NC(c1ccccc1)C2 (stereo not drawn) | 92.6% (inactive)
O=C(NCc1ccc(F)cc1)C1CN(c2ccc(Cl)cc2)N(c2ccc(Cl)cc2)C1=O (stereo not drawn) | 93.1% (inactive)
O=C1CCC(N2Cc3c(C#CCCCNC(=O)c4cc5c(o4)C(=O)c4ccccc4C5=O)cccc3C2=O)C(=O)N1 (stereo not drawn) | -88.2% (active)
Nc1cccc2c(=S)c3ccccc3[nH]c12 | 92.1% (inactive)
Cc1ccc(NS(=O)(=O)c2ccc(-c3cnc(C4CC4)o3)cc2)cc1 | 69% (inactive)
N#Cc1c(-c2cccc(F)c2)cc(-c2ccc(Br)s2)[nH]c1=O | 87.9% (inactive)
O=C1c2ccccc2-c2cn(Cc3ccccc3)c3cccc(c23)C1c1cccnc1 (stereo not drawn) | 54% (inactive)
COc1cc2cc(Oc3ccc(NC(=O)Nc4cccc(C(F)(F)F)c4)cc3)c(C)nc2cc1OCCN1CCCCC1 | -14.5% (active)
CCC(=O)Nc1nnc(Cc2ccc(OC)c(OC)c2)s1 | 24.9% (inactive)
O=c1[nH]c(=S)c2c(n1CCCO)CCC2 | 108% (inactive)
CC(C)(C)[Si](C)(C)OC1[C@@H](COC(=O)NC(=O)CCl)O[C@@H](n2cnc3c(N)ncnc32)[C@H]1O[Si](C)(C)C(C)(C)C (stereo partly drawn) | 113% (inactive)
Cc1ccccc1-n1nnc(C(=O)Nc2nc(-c3ccccc3)c(-c3ccccc3)s2)c1C | 84.4% [50 µM] (inactive)
Oc1ccc2ccccc2c1C1NN=C(c2ccccc2)S1 (stereo not drawn) | 29.2% (inactive)
CCCCCCCC/C=C\CCCCCCCCOc1cccc(CC(=O)NCC[N+]2(C)CCOCC2)c1 | 101% (inactive)
CCC(C)Oc1cc(/C=N/NC(=O)c2cnn3c2NC(c2ccccc2)C3)ccc1OC (stereo not drawn) | 45% (inactive)
COc1ccc(OC2=CC(=O)c3ccc(C)nc3C2=O)cc1 | 102% (inactive)
COc1ccc(/C=C2\SC(=O)N(CN3CCN(c4cc5c(cc4F)c(=O)c(C(=O)O)cn5C4CC4)CC3)C2=O)cc1 | 112% (inactive)

These compounds were tested on HOP-62 NSCLC in the same assay as above. Conditions: 10 µM unless noted.

Compound | growth
O=c1[nH]c(=O)n(Cc2ccc(F)cc2)cc1F | 109% [50 µM] (inactive)
CC(=O)Nc1ccccc1-c1n[nH]c(=O)[nH]c1=O | 97.6% (inactive)
CCOC(=O)c1[nH]c2cc(Cl)ccc2c1[C@@H](C(=O)NC(C)(C)C)N(CC)C(=O)CCCCC#Cc1cccc2c1CN(C1CCC(=O)NC1=O)C2=O (stereo partly drawn) | 20.7% (inactive)
NS(=O)(=O)c1ccc(C(=O)N/N=C(\CS(=O)(=O)c2ccccc2)c2cc3cc(Br)ccc3o2)cc1 | 96% (inactive)
O=C1Nc2ccc(Cl)cc2/C1=N/N=C(c1ccccc1)c1ccccc1 | 83.3% (inactive)
Cc1c(C(=O)Nc2nc(-c3ccccc3)cs2)nnn1-c1cccc2ccccc12 | 87.9% [50 µM] (inactive)
COc1ccc(NS(=O)(=O)c2ccc(-c3cnc(C4CC4)o3)cc2)cc1 | 54.8% (inactive)
O=c1[nH]c(-c2ccncc2)nc2sc3c(c12)CCCCCC3 | 52.2% (inactive)
CC(C)OC1=C(Cl)C(=O)c2ccccc2C1=O | 92.1% (inactive)
O=c1nc(NO)[nH]c(=O)n1Cc1ccccc1 | 110% (inactive)
COc1c(O)c2c3c(c1OC)-c1ccccc1CC3N(S(=O)(=O)c1ccc(C)cc1)CC2 (stereo not drawn) | 41.6% (inactive)
Fc1c[c-]c(-c2ccccn2)c(F)c1.Fc1c[c-]c(-c2ccccn2)c(F)c1.[Cl][Pt+].[Cl][Pt+].c1ccc([PH+](C[PH+](c2ccccc2)c2ccccc2)c2ccccc2)cc1 | 20.9% (inactive)
O=C(c1ccc2ncc(-c3nc(NC4CC4)ncc3F)n2c1)N1CCOCC1 | 7.33% (active)
CCN1CCN(C(=S)SCC(=O)Nc2nc3ccc(OC)cc3s2)CC1 | 97.2% (inactive)
COc1ccc(-c2nc3sc(C)nn3c2-c2nc3cc(C)c(C)cc3[nH]2)cc1 | 91.8% (inactive)
CCCCC1COc2cccc3c(SCC(=O)N(C)c4cccc5ccccc45)cc[n+]1c23 (stereo not drawn) | 106% (inactive)
O=C1NC(=O)C(CSc2ccccc2)(c2ccccc2)N1 (stereo not drawn) | 97.3% (inactive)
O=C1c2ccccc2-c2nnc(-c3ccc(Br)cc3)cc21 | 56.3% (inactive)
O=c1c2cc(F)ccc2oc2c(NCCNCCO)nc3ccccc3c12 | 35.5% (inactive)

Compound | growth
CCCCCn1c(=N)n(CC(O)COc2cccc(C)c2)c2ccccc21 (stereo not drawn) | 17.9% (inactive)
Cc1ccccc1-n1nnc(C(=O)Nc2ccc(-c3ccccc3)cn2)c1C | 93.7% [50 µM] (inactive)
O=C(N/N=C/c1ccc(OC(F)F)c(OC2CCCC2)c1)c1cnn2c1NC(c1ccccc1)C2 (stereo not drawn) | 84.9% (inactive)
O=C(NCc1ccc(F)cc1)C1CN(c2ccc(Cl)cc2)N(c2ccc(Cl)cc2)C1=O (stereo not drawn) | 60.5% (inactive)
O=C1CCC(N2Cc3c(C#CCCCNC(=O)c4cc5c(o4)C(=O)c4ccccc4C5=O)cccc3C2=O)C(=O)N1 (stereo not drawn) | -65.3% (active)
Nc1cccc2c(=S)c3ccccc3[nH]c12 | 82.7% (inactive)
Cc1ccc(NS(=O)(=O)c2ccc(-c3cnc(C4CC4)o3)cc2)cc1 | 36.4% (inactive)
N#Cc1c(-c2cccc(F)c2)cc(-c2ccc(Br)s2)[nH]c1=O | 72.2% (inactive)
O=C1c2ccccc2-c2cn(Cc3ccccc3)c3cccc(c23)C1c1cccnc1 (stereo not drawn) | 36% (inactive)
COc1cc2cc(Oc3ccc(NC(=O)Nc4cccc(C(F)(F)F)c4)cc3)c(C)nc2cc1OCCN1CCCCC1 | -68.8% (active)
CCC(=O)Nc1nnc(Cc2ccc(OC)c(OC)c2)s1 | -67.2% (active)
O=c1[nH]c(=S)c2c(n1CCCO)CCC2 | 104% (inactive)
CC(C)(C)[Si](C)(C)OC1[C@@H](COC(=O)NC(=O)CCl)O[C@@H](n2cnc3c(N)ncnc32)[C@H]1O[Si](C)(C)C(C)(C)C (stereo partly drawn) | 81.9% (inactive)
Cc1ccccc1-n1nnc(C(=O)Nc2nc(-c3ccccc3)c(-c3ccccc3)s2)c1C | 84.8% [50 µM] (inactive)
Oc1ccc2ccccc2c1C1NN=C(c2ccccc2)S1 (stereo not drawn) | 28.8% (inactive)
CCCCCCCC/C=C\CCCCCCCCOc1cccc(CC(=O)NCC[N+]2(C)CCOCC2)c1 | 66.3% (inactive)
CCC(C)Oc1cc(/C=N/NC(=O)c2cnn3c2NC(c2ccccc2)C3)ccc1OC (stereo not drawn) | 37.2% (inactive)
COc1ccc(OC2=CC(=O)c3ccc(C)nc3C2=O)cc1 | 89.1% (inactive)
COc1ccc(/C=C2\SC(=O)N(CN3CCN(c4cc5c(cc4F)c(=O)c(C(=O)O)cn5C4CC4)CC3)C2=O)cc1 | 109% (inactive)
